Screens: PubChem, University of Kansas High Throughput Screening Laboratory
Pf apPOL block = Pf-apPOL DNA polymerase inhibition | inhibition, % at 10 µM | AID 1794808 | 210,000 compounds, 0.25% hits | Recombinant Pf-apPOL, molecular beacon fluorescence, 1.5 h
mHTT-CaM PPI inh = disrupts binding of mutant huntingtin to calmodulin | P42858 | AlphaScreen His-mHTT/GST-CaM binding, luminescence | inhibition, % at 15 µM | 190,000 compounds, 3.6% hits | AID 1671202;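 also: 0% = both proteins with DMSO and 100% = one protein alone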
Target sequence (P42858 whole entry, looked up, stated change not applied): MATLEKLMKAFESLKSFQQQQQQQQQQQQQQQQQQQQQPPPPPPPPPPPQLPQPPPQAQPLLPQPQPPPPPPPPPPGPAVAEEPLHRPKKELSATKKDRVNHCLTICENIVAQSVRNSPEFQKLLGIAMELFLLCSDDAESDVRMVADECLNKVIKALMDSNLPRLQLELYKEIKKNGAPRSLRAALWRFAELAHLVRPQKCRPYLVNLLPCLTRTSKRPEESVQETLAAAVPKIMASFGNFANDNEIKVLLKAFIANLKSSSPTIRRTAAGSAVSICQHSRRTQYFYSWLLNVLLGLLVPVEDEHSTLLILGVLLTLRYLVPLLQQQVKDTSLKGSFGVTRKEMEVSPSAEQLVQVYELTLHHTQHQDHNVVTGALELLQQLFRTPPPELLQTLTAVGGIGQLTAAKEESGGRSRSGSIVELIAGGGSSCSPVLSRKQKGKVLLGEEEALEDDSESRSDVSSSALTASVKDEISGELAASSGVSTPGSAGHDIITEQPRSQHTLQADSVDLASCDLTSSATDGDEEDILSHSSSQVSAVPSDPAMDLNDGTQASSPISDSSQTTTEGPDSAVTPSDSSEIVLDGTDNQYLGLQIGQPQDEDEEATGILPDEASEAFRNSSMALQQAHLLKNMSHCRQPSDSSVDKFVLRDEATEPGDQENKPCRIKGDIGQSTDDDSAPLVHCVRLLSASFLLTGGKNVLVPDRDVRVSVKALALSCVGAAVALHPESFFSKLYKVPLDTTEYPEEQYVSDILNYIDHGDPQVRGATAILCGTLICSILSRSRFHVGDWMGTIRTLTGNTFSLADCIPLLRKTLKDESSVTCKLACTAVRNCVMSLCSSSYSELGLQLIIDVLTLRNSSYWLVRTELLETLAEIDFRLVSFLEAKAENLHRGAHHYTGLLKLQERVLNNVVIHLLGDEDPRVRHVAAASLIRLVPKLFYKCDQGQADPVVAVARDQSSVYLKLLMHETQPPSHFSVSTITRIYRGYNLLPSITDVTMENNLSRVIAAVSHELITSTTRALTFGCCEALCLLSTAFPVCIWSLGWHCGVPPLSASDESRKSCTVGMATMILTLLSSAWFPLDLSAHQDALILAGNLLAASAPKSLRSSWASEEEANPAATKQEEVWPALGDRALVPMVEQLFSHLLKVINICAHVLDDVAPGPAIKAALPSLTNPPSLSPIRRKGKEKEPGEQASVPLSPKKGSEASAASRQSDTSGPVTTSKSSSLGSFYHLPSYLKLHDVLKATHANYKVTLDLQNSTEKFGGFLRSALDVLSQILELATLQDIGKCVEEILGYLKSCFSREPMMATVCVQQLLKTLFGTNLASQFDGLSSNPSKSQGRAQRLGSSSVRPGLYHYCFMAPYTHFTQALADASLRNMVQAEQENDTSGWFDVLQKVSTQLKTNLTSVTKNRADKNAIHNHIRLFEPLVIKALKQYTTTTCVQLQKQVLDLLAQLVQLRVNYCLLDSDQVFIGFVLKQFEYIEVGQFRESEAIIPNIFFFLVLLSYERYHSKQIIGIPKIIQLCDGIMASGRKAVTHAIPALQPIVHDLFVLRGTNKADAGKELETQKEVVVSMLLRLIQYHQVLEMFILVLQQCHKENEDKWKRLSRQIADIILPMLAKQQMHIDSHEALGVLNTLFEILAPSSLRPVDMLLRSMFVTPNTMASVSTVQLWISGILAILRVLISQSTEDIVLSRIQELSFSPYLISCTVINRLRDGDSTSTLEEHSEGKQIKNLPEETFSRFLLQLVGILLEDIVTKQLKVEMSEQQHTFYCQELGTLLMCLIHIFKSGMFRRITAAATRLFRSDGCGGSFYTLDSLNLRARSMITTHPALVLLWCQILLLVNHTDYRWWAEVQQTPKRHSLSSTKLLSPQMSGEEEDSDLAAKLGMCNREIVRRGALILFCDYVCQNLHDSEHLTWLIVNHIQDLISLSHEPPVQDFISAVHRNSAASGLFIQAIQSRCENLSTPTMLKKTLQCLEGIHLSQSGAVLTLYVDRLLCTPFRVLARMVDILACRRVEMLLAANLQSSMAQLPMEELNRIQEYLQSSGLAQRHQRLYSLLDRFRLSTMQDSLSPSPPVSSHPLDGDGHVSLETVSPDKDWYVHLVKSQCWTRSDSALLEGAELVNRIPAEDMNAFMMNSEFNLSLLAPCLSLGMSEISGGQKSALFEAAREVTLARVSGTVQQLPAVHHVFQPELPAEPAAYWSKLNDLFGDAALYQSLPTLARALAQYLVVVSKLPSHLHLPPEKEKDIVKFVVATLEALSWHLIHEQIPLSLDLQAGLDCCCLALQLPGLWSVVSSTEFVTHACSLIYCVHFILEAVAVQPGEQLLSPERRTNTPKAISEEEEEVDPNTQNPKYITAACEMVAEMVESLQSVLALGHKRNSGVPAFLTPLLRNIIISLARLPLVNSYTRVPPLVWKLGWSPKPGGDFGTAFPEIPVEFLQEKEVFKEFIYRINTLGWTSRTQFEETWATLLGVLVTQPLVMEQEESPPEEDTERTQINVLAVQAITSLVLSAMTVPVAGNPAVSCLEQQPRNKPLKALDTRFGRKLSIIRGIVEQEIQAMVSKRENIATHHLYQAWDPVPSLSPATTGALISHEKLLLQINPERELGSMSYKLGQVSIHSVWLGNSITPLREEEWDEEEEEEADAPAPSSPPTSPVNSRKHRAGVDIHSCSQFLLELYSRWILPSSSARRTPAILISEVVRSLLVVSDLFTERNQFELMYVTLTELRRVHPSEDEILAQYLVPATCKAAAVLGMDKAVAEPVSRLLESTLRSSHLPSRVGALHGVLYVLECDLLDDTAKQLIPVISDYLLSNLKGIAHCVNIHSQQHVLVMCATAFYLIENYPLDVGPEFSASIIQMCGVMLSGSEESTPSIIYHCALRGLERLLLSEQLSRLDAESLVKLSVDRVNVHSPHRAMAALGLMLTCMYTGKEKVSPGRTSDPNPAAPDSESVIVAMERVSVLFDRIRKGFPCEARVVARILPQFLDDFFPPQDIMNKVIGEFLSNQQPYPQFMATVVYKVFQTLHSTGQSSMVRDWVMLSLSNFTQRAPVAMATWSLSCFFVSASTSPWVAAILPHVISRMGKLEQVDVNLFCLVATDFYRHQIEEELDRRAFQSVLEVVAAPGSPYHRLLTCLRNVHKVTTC
Starred values were filed as active, the others as inactive; i = inactive; . = no result given. The full list was thinned out, with hits kept by preference. Rule as the data show it: active = inhibition above about 50%; inactive = the rest.

SMILES	Pf apPOL block	mHTT-CaM PPI inh
CCOc1ccc(NC(=O)/C(C#N)=C/c2cc(C)n(-c3cccnc3)c2C)cc1	-4	20
COc1cc2c(c([N+](=O)[O-])c1)NC(C(C)C)C1CC=CC21 (stereo not given)	-6	97*
CCCS(=O)(=O)NCCc1csc(-c2ccc(OC)c(OC)c2)n1	-16	3
O=c1cc2oc3cc(O)c(O)cc3c(-c3ccccc3)c-2cc1O	8	69*
O=C(Nc1cccc(Cl)c1)c1nn2c(c1Cl)NC(c1cccs1)CC2C(F)(F)F (stereo not given)	-4	17
O=C(CSc1nnc(-c2ccco2)o1)Nc1cccc([N+](=O)[O-])c1	-3	-6
CCOc1ccccc1NC(=O)c1ccc(=O)n(Cc2ccccc2)n1	-10	-2
O=C(Nc1cc(-c2ccco2)nn1CCO)c1cnccn1	-1	92*
Cc1ccc(Nc2c(C(=O)NCc3ccc(F)cc3)cnc3c2c(C)nn3C)cc1	-4	94*
Cc1cc(F)ccc1NC(=O)c1cc2n(n1)CCCN(Cc1ccccc1)C2=O	-2	-2
CO/N=C(/c1nonc1N)N1CCN(c2ccc([N+](=O)[O-])cc2Cl)CC1	0	i
COc1ccc(OCC(=O)N2CCC(c3nc(-c4ccc(NC(C)=O)cc4)no3)CC2)cc1	-4	0
O=C(NC1CC1)C1COC2(CCCCC2)N1C(=O)c1ccccc1C(F)(F)F (stereo not given)	-6	-2
CC(=O)c1c(-c2ccccc2)c2cc(Cl)ccc2[nH]c1=O	-4	32
Cc1ccc(C(=O)N2CCC3(CC2)CN(C(=O)c2ccccc2)CC3CO)cc1 (stereo not given)	-1	3
COc1ccc2c(c1)C(C)=CC(C)(C)N2C(=O)C(C)N1C(=O)c2ccccc2C1=O (stereo not given)	-4	10
O=C(c1cccc(F)c1)N1CCN(c2ccc([N+](=O)[O-])cc2)CC1	-1	5
C=CCN(CC=C)S(=O)(=O)c1cc(Cl)ccc1Cl	.	-54
Brc1ccccc1NCc1ccncc1	2	0
COc1cc(C2C=C(c3ccc(Cl)cc3)Nc3ncnn32)cc(OC)c1OC (stereo not given)	0	76*
COc1ccc(OCc2ccccc2)c(C=O)c1	-35	-29
CC1=NN(c2ccccc2)C(=O)/C1=C/c1ccc(-c2ccc([N+](=O)[O-])cc2C)o1	-9	1
CCCCCCN1C[C@H](n2cc(COC(=O)c3ccccc3)nn2)[C@@H](O)C[C@@H]1c1ccc(OC)cc1	-4	56*
CCOc1ccc(C(=O)Nc2ccc(N(CC)CC)cc2)cc1[N+](=O)[O-]	1	10
CC(CCC(=O)N=Nc1c(O)[nH]c2ccc(Br)cc12)C1CCC2C3C(O)CC4CC(O)CCC4(C)C3CCC12C (stereo not given)	-5	63*
SMILES	Pf apPOL block	mHTT-CaM PPI inh
CCC(C)NC(=O)C1c2ccccc2CC(=O)N1C (stereo not given)	1	-6
CN1C(=O)C2CCCCN2c2ccc(C(=O)N3CCc4ccccc4C3)cc21 (stereo not given)	-2	40
CC(C)(Oc1ccc(Cl)cc1)C(=O)Nc1nnc(-c2ccsc2)o1	-112	43
O=C(O)c1c[nH]c(=O)c([N+](=O)[O-])c1O	-16	.
CC(C)(C)C1NC(C(=O)O)CS1 (stereo not given)	-2	.
COc1cc(C(=O)Nc2cccc(-c3cc4ccccc4oc3=O)c2)cc(OC)c1OC	0	6
O=C(CN(Cc1ccccc1Cl)S(=O)(=O)c1ccc(Cl)cc1)NCc1cccnc1	-4	14
O=C(Cn1[nH]c2c(cnc3ccc(Cl)cc32)c1=O)Nc1cccc(F)c1	-4	90*
COc1ccc(C2CC3(C)CC(=O)C2C(C#N)(C#N)C3(C#N)C#N)cc1 (stereo not given)	-9	79*
O=C(Nc1nnc2ccccn12)c1cccc(F)c1	-11	56*
Cc1nn(Cc2ccc(Cl)c(Cl)c2)c(C)c1NC(=O)c1cc(-c2ccco2)on1	2	57*
CCOc1cc(/C=C2\C(=O)ON=C2C)cc(Cl)c1OCc1ccc(C)cc1	4	71*
COc1ccccc1Nc1ncc2c(n1)CCN(Cc1ccc(F)cc1)C2	36	-8
COc1ccc(C2C3=C(CC(C)(C)CC3=O)NC3=C2C(=O)CC(C)(C)C3)cc1C(=O)O	-14	8
O=C1/C(=C/c2ccccc2F)Sc2ccccc21	-5	58*
CN(C(=O)Cc1c(C(=O)O)[nH]c2ccc(Cl)cc12)c1ccc(Br)cc1	1	10
Fc1ccc2c(c1)C1OCCC1C(c1ccccc1)N2 (stereo not given)	.	1
CCCc1cc(-c2[nH]ncc2-c2ccc3c(c2)OCCCO3)c(O)cc1OC	-7	76*
Cc1ccc(C(=O)N2CCC3(CC2)NC(=O)c2ccc(F)cc2N3C)c(C)c1	-2	0
COc1ccc(C)cc1S(=O)(=O)n1nnc2cc(Cl)ccc21	4	100*
COc1ccccc1C1=NN(C(=O)CN2CCCCC2)C(c2cc(C)ccc2C)C1 (stereo not given)	-7	100*
